Data as given in PubChem BioAssay (EPA / NIEHS).
Where “and” joins values, the source holds several entries; their conditions need not be identical. Equal values may be shown once. Where a structure was tested more than once in an assay, its records may differ in their call. Calls of active or inactive are those of the source. Rule for the calls: active = hit-call score of the fitted dose curve at least 0.9, where 1 is the maximum; inactive = score below 0.9.

What was measured:
Settings in all cases: mRNA level, 48 h; actives raise or lower the signal
[1] = read-out: Cyclin D2 (CCND2), CCND2 (gene 894); test: LTEA_HepaRG_CCND2: Life Technologies and Expression Analysis (LTEA) Assay for Cyclin D2 (CCND2) using HepaRG (AID 2283449);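 note: CCND2 transcript measured by TaqMan qRT-PCR and normalised to three housekeeping genes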
In short: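 Chemicals in 0.5% DMSO, eight half-log concentrations from 100 uM top, were applied in duplicate for 48 h to human HepaRG cells in serum-free induction medium. CCND2 mRNA by TaqMan qRT-PCR, normalised to ACTB/GAPDH/POLR2A; bidirectional fit versus DMSO.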

[2] = read-out: Cyclin Dependent Kinase Inhibitor 1A (CDKN1A), CDKN1A (gene 1026); test: LTEA_HepaRG_CDKN1A: Life Technologies and Expression Analysis (LTEA) Assay for Cyclin Dependent Kinase Inhibitor 1A (CDKN1A) using HepaRG (AID 2283450)
In short: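 Gain or loss of CDKN1A transcript is scored by bidirectional fitting against 0.5% DMSO vehicle. Human HepaRG cultures receive chemicals for 48 h across an 8-point series peaking at 100 uM; expression comes from qRT-PCR.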

[3] = read-out: Cyclin D1 (CCND1), CCND1 (gene 595); test: LTEA_HepaRG_CCND1: Life Technologies and Expression Analysis (LTEA) Assay for Cyclin D1 (CCND1) using HepaRG (AID 2283451);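 for AC50: TaqMan qRT-PCR transcript level normalised to ACTB GAPDH and POLR2A housekeeping genes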
In short: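 Expression change is measured by qRT-PCR in HepaRG cells after 48 h treatment across eight concentrations topping at 100 uM, with duplicate wells and DMSO (0.5%) serving as baseline for bidirectional fitting.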

[4] = read-out: catalase (CAT), CAT (gene 847); test: LTEA_HepaRG_CAT: Life Technologies and Expression Analysis (LTEA) Assay for catalase (CAT) using HepaRG (AID 2283452);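 for AC50: TaqMan qRT-PCR signal normalized to ACTB GAPDH and POLR2A housekeeping genes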
In short: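 HepaRG cells in serum-free induction medium, 0.5% DMSO vehicle, exposed 48 h in duplicate over 8 half-log concentrations from 100 uM. CAT mRNA measured by qRT-PCR, normalized to ACTB, GAPDH, POLR2A; bidirectional fit versus DMSO.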

[5] = read-out: Cytochrome P450 (CYP1A1), CYP1A1 (gene 1543); test: LTEA_HepaRG_CYP1A1: Life Technologies and Expression Analysis (LTEA) Assay for Cytochrome P450 (CYP1A1) using HepaRG (AID 2283454)
In short: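 Using HepaRG cultures with 0.5% DMSO as vehicle, eight-concentration exposures (max 100 uM) lasted 48 h. Transcript levels were measured by TaqMan qRT-PCR and normalized to ACTB, GAPDH and POLR2A.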

[6] = read-out: CFLAR gene, CFLAR (gene 8837); test: LTEA_HepaRG_CFLAR: Life Technologies and Expression Analysis (LTEA) Assay for CFLAR gene using HepaRG (AID 2283455)
In short: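 Differentiated HepaRG cells in serum-free induction medium were exposed 48 h in duplicate to eight half-log concentrations up to 100 uM in 0.5% DMSO; mRNA measured by TaqMan qRT-PCR, normalized to ACTB, GAPDH, POLR2A; bidirectional fitting versus DMSO.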

[7] = read-out: Forkhead box O1 (FOXO1), FOXO1 (gene 2308); test: LTEA_HepaRG_FOXO1: Life Technologies and Expression Analysis (LTEA) Assay for Forkhead box O1 (FOXO1) using HepaRG (AID 2283456)
In short: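 Differentiated HepaRG cells, in serum-free induction medium with 0.5% DMSO, exposed 48 h in duplicate to 8-point half-log series from 100 uM. FOXO1 mRNA measured by TaqMan qRT-PCR, normalized to ACTB, GAPDH, POLR2A; bidirectional fit versus DMSO.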

[8] = read-out: growth arrest and DNA damage 45 (GADD45A), GADD45A (gene 1647); test: LTEA_HepaRG_GADD45A: Life Technologies and Expression Analysis (LTEA) Assay for growth arrest and DNA damage 45 (GADD45A) using HepaRG (AID 2283458)
In short: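 Differentiated HepaRG cells were exposed in duplicate for 48 h in serum-free induction medium to 8-point half-log concentrations up to 100 uM in 0.5% DMSO. GADD45A mRNA was measured by TaqMan qRT-PCR, normalized to ACTB, GAPDH and POLR2A, with bidirectional fitting versus DMSO.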

[9] = read-out: Forkhead box O3 (FOXO3), FOXO3 (gene 2309); test: LTEA_HepaRG_FOXO3: Life Technologies and Expression Analysis (LTEA) Assay for Forkhead box O3 (FOXO3) using HepaRG (AID 2283459)
In short: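 Differentiated human HepaRG cells, 48 h post-plating, exposed in duplicate for 48 h in serum-free induction medium; 8-point half-log series from 100 uM in 0.5% DMSO. FOXO3 mRNA by TaqMan qRT-PCR, normalized to ACTB/GAPDH/POLR2A; bidirectional fit versus DMSO.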

[10] = read-out: ABC Transporter (ABCB1), ABCB1 (gene 5243); test: LTEA_HepaRG_ABCB1: Life Technologies and Expression Analysis (LTEA) Assay for ABC Transporter (ABCB1) using HepaRG (AID 2283460)
In short: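 HepaRG cells exposed in duplicate for 48 h in serum-free induction medium to eight half-log concentrations up to 100 uM in 0.5% DMSO. ABCB1 mRNA quantified by qRT-PCR, normalised to ACTB, GAPDH and POLR2A; fitted bidirectionally versus DMSO.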

[11] = read-out: growth arrest and DNA damage 45 (GADD45B), GADD45B (gene 4616); test: LTEA_HepaRG_GADD45B: Life Technologies and Expression Analysis (LTEA) Assay for growth arrest and DNA damage 45 (GADD45B) using HepaRG (AID 2283461)
In short: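 Human HepaRG monolayers receive chemicals for 48 h at eight half-log concentrations, highest 100 uM, in 0.5% DMSO. Expression is measured by TaqMan qRT-PCR and normalized to ACTB, GAPDH and POLR2A.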

[12] = read-out: ABC Transporter (ABCB11), ABCB11 (gene 8647); test: LTEA_HepaRG_ABCB11: Life Technologies and Expression Analysis (LTEA) Assay for ABC Transporter (ABCB11) using HepaRG (AID 2283463)
In short: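 Differentiated human HepaRG cells in serum-free induction medium, dosed in duplicate for 48 h. Eight-point half-log series from 100 uM in 0.5% DMSO; ABCB11 mRNA by qRT-PCR, normalized to ACTB, GAPDH, POLR2A, fitted bidirectionally versus DMSO.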

[13] = read-out: ABC Transporter (ABCC2), ABCC2 (gene 1244); test: LTEA_HepaRG_ABCC2: Life Technologies and Expression Analysis (LTEA) Assay for ABC Transporter (ABCC2) using HepaRG (AID 2283464)
In short: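 After plating and 48 h culture, HepaRG medium is replaced with serum-free induction medium and chemicals are added (8 concentrations, max 100 uM, 0.5% DMSO) for 48 h. Total RNA then undergoes qRT-PCR for ABCC2 with housekeeping normalization.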

[14] = read-out: Broad substrate specificity ATP-binding cassette transporter ABCG2 (Homo sapiens) (UniProt Q9UNQ0); test: LTEA_HepaRG_ABCG2: Life Technologies and Expression Analysis (LTEA) Assay for ABC Transporter (ABCG2) using HepaRG (AID 2283465)
In short: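 Differentiated HepaRG cells were exposed for 48 h in serum-free induction medium to 8 half-log concentrations, top 100 uM, in 0.5% DMSO. ABCG2 mRNA was measured by qRT-PCR, normalized to ACTB, GAPDH and POLR2A, with bidirectional fitting versus DMSO.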

[15] = read-out: ATP-citrate lyase (ACLY), ACLY (gene 47); test: LTEA_HepaRG_ACLY: Life Technologies and Expression Analysis (LTEA) Assay for ATP-citrate lyase (ACLY) using HepaRG (AID 2283466)
In short: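 Differentiated HepaRG cells exposed 48 h in serum-free induction medium to eight half-log concentrations up to 100 uM in 0.5% DMSO, duplicates. Transcript measured by Fluidigm TaqMan qRT-PCR, normalized to ACTB, GAPDH, POLR2A; bidirectional fit versus DMSO.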

[16] = read-out: Peroxisomal acyl-coenzyme A oxidase 1 (ACOX1) gene, ACOX1 (gene 51); test: LTEA_HepaRG_ACOX1: Life Technologies and Expression Analysis (LTEA) Assay for Peroxisomal acyl-coenzyme A oxidase 1 (ACOX1) gene using HepaRG (AID 2283467)
In short: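 HepaRG cells, plated 48 h then switched to serum-free induction medium, were exposed in duplicate for 48 h to 8-point half-log concentrations up to 100 uM in 0.5% DMSO. ACOX1 mRNA was measured by qRT-PCR, normalized to ACTB/GAPDH/POLR2A, and fitted bidirectionally versus DMSO.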

[17] = read-out: Alkaline Phosphatase, Placental (ALPP) gene, ALPP (gene 250); test: LTEA_HepaRG_ALPP: Life Technologies and Expression Analysis (LTEA) Assay for Alkaline Phosphatase, Placental (ALPP) gene using HepaRG (AID 2283468)
In short: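 Using human liver HepaRG cells, chemicals are tested in duplicate over 48 h at half-log concentrations topping at 100 uM; phenobarbital 1 mM serves as induction control. ALPP mRNA change by qRT-PCR, bidirectional fit against vehicle.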

[18] = read-out: Bcl-2 (BAD) gene, BAD (gene 572); test: LTEA_HepaRG_BAD: Life Technologies and Expression Analysis (LTEA) Assay for Bcl-2 (BAD) gene using HepaRG (AID 2283469)
In short: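 Differentiated HepaRG cells were exposed in duplicate in 0.5% DMSO for 48 h to eight-point half-log concentrations up to 100 uM. BAD mRNA was measured by Fluidigm TaqMan qRT-PCR, normalized to ACTB, GAPDH and POLR2A, and fitted bidirectionally against DMSO.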

[19] = read-out: adenosine kinase (ADK) gene, ADK (gene 132); test: LTEA_HepaRG_ADK: Life Technologies and Expression Analysis (LTEA) Assay for adenosine kinase (ADK) gene using HepaRG (AID 2283471)
In short: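 Differentiated HepaRG cells dosed 48 h in serum-free induction medium, 0.5% DMSO vehicle, eight half-log concentrations from 100 uM, in duplicate. ADK mRNA by TaqMan qRT-PCR normalised to ACTB, GAPDH, POLR2A; bidirectional fit versus DMSO.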

Measured: AC50

Sequence of Broad substrate specificity ATP-binding cassette transporter ABCG2 (Homo sapiens) (Q9UNQ0 whole entry, looked up): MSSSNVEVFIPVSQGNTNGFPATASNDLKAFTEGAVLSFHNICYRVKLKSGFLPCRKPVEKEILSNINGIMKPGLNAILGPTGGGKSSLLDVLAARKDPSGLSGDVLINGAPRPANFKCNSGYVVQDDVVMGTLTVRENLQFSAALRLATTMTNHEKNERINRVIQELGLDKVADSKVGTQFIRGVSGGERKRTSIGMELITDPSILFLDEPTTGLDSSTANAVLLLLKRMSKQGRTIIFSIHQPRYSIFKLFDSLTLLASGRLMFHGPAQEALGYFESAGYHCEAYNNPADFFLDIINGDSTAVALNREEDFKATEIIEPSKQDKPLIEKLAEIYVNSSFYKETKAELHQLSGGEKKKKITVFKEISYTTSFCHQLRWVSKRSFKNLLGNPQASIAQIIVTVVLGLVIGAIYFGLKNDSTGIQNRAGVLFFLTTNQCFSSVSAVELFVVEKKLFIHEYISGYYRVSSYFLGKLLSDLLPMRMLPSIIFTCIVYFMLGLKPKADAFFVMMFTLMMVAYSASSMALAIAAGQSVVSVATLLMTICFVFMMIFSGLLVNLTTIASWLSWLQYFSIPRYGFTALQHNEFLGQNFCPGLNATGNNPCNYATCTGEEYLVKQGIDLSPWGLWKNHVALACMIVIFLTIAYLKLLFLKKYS

CCN1CCC2(CC1)COc1cc3c(cc12)N(C(=O)c1ccc(-c2ccc(-c4nnc(C)o4)cc2C)cc1)CC3
active: [1] 46.8 µM | [2] 84.6 µM | [3] 30.8 µM | [4] 21.1 µM | [5] 9.34 µM | [6] 29.2 µM | [7] 27.7 µM | [8] 75.3 µM | [9] 17.4 µM | [10] 17.4 µM | [11] 12.5 µM | [13] 18.5 µM | [15] 21.5 µM | [16] 30.2 µM | [19] 21.3 µM
inactive: [12] | [14] | [17] | [18]

CCCCCCCCc1ccc(O)cc1
active: [3] 0.346 µM
not listed: [1]
inactive: all other assays above

COc1cc(-c2ccc(N)c(OC)c2)ccc1N
active: [3] 32.7 µM | [5] 20.6 µM and 24.2 µM | [10] 50 µM | [11] 50 µM | [12] 71.5 µM | [13] 50 µM | [14] 25 µM
inactive: [1] | [2] | [3] | [4] | [6] | [7] | [8] | [9] | [10] | [11] | [12] | [13] | [14] | [15] | [16] | [17] | [18] | [19]

C[C@@H]1C[C@@H]([C@H](O)CC2CC(=O)NC(=O)C2)C(=O)[C@@H](C)C1
inactive: [1] | [7]
active: [2] 13.2 µM | [3] 3.34 µM | [4] 12.4 µM | [6] 13.4 µM | [8] 50 µM | [9] 34.3 µM | [10] 83.5 µM | [11] 22.3 µM | [12] 4.26 µM | [13] 27.3 µM | [14] 10.4 µM | [15] 9.23 µM | [16] 50 µM | [17] 73.8 µM | [19] 81.2 µM

C[C@]12CCC(=O)C[C@@H]1CC[C@@H]1[C@@H]2CC[C@]2(C)[C@@H](O)CC[C@@H]12
active: [5] 35.7 µM | [8] 0.00162 µM | [12] 50 µM
inactive: all other assays above

O=C(Nc1ccc2[nH]ccc2c1)c1cc2cc(F)ccc2n1Cc1cccc(F)c1
active: [3] 39.5 µM | [4] 25.1 µM | [5] 91.7 µM | [8] 20.7 µM | [10] 90.3 µM | [12] 38.1 µM | [13] 78.2 µM | [14] 32.2 µM | [16] 63.1 µM | [17] 14.4 µM
inactive: [2] | [6] | [7] | [9] | [11] | [15] | [18] | [19]

CCOP(=S)(OCC)SCSP(=S)(OCC)OCC
active: [5] 33.1 µM | [8] 0.0566 µM | [11] 0.0743 µM | [13] 50 µM | [15] 78.7 µM | [19] 0.106 µM
inactive: all other assays above
